# PubChem BioAssay (NCI)
# The panel holds about 79,000 compounds, 15% with a hit somewhere; the sample as a whole holds those more often. Calls of active or inactive are those of the source. No stated cut-off is given here; in the data, active means growth inhibition above about 70%; inactive means the rest.
# Assay: NCI Yeast Anticancer Drug Screen. Data for the rad18 strain (AID 177)
# Settings: S. cerevisiae rad18 mutant growth inhibition, hits give high values
# Method: Growth inhibition of yeast strains with defined genetic alterations is measured as a screen for potential anti-cancer activity. Selected strains with alterations in DNA damage repair or cell cycle control were exposed to compounds and growth inhibition was measured relative to vehicle treated controls. The strain used in this assay is rad18
Structure (SMILES),growth inhibition (at 1.2 µM),growth inhibition (at 3.7 µM),growth inhibition (at 11.0 µM),growth inhibition (at 33.0 µM),growth inhibition (at 100.0 µM)
CCCCCCCCCCCCCCCCCCNC(=S)/N=C\C1=C(O)c2ccccc2C1=O,8% (inactive),11% (inactive),22% (inactive),30% (inactive),26% (inactive)
Oc1ccccc1N=Cc1ccc(Cl)cc1,17% (inactive),30% (inactive),43% (inactive),64% (inactive),87% (active)
CCCCCC(=O)c1ccc(O)cc1O,-17% (inactive),3% (inactive),9% (inactive),92% (active),98% (active)
Cc1ccc(Nc2c3c(c(C#N)c4nc5ccccc5n24)CCCC3)cc1,6% (inactive),27% (inactive),38% (inactive),75% (active),72% (active)
CC(=O)O[C@H]1C(=O)[C@@]2(C)[C@H]([C@H](OC(=O)c3ccccc3)[C@]3(O)C[C@H](OC(=O)[C@H](O)[C@@H](NC(=O)c4ccccc4)c4ccccc4)C(C)=C1C3(C)C)[C@]1(OC(C)=O)CO[C@@H]1C[C@@H]2O,-5% (inactive),-1% (inactive),1% (inactive),2% (inactive),0% (inactive)
CC(=O)c1cc2c(Cl)cc(Cl)cc2oc1=O,10% (inactive),-3% (inactive),-11% (inactive),-11% (inactive),-6% (inactive)
CCC(=O)Oc1ccc(/C=N/NC(N)=S)nc1,-4% (inactive),1% (inactive),-3% (inactive),-8% (inactive),-5% (inactive)
CCCc1[nH]nc(C(N)=O)c1N=NN(C)C,-2% (inactive),6% (inactive),32% (inactive),83% (active),94% (active)
